From PubChem BioAssay
Some of the results follow. Calls of active or inactive are those of the source. Cut-off read from the data, not from the text of the source, unless noted: active = activity above about 50%; inactive = the rest.

Tests used:
[1] = target: Tumor necrosis factor receptor superfamily member 10B (Homo sapiens) (UniProt O14763); assay: caspase-8 TRAIL sensitization, hit retest, confirmation, cell-based, NB7+caspase-8, with/without TRAIL, luminescence panel (AID 651596); conditions: NB7 neuroblastoma + caspase-8, TRAIL sensitization, luminescence viability, with TRAIL, mean of runs, at 10 µM, stronger effect = higher value
[2] = as above; conditions: NB7 neuroblastoma + caspase-8, without TRAIL, luminescence viability, without TRAIL, mean of runs, at 10 µM
[3] = target: Tumor necrosis factor receptor superfamily member 10B (Homo sapiens) (UniProt O14763); assay: TRAIL sensitizers in caspase-8 expressing neuroblastoma cells, dose response, NB7 cells plus caspase-8, luminescence, panel (AID 652002); conditions: NB7 neuroblastoma +caspase-8, TRAIL sensitization, luminescence viability, NB7+Caspase-8, with TRAIL, run 1; at 12.5 µM (top of the series)
[4] = target: Tumor necrosis factor receptor superfamily member 10B (Homo sapiens) (UniProt O14763); assay: as above; conditions: NB7 neuroblastoma +caspase-8, TRAIL sensitization, luminescence viability, NB7+Caspase-8, with TRAIL, run 2; at 12.5 µM (top of the series)
[5] = as above; conditions: NB7 neuroblastoma +caspase-8, no TRAIL, compound-alone cytotoxicity counter-screen, luminescence viability, NB7+Caspase-8, run 1; at 12.5 µM (top of the series) unless noted
[6] = as above; conditions: NB7 neuroblastoma +caspase-8, no TRAIL, compound-alone cytotoxicity counter-screen, luminescence viability, NB7+Caspase-8, run 2; at 12.5 µM (top of the series) unless noted
[7] = target: COP9 signalosome complex subunit 5 (Homo sapiens) (UniProt Q92905); assay: Csn5 deneddylation inhibitors, confirmation, biochemical, fluorescence polarization, single concentration, SCF-Nedd8OG substrate (AID 720654; in the data active = inhibition above about 50%;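 note: 0% = DMSO with enzyme and 100% = no enzyme wells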); conditions: Csn5 deneddylation of SCF-Nedd8OG, 90 min, at 16.6 µM, stronger effect = higher value
[8] = target: 72 kDa type IV collagenase (Homo sapiens) (UniProt P08253); assay: MMP-2 protease inhibition counter-screen, confirmation, counter-screen for CSN deneddylation inhibitor project, biochemical, fluorescence, single concentration (AID 720655;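 active = corrected plate-normalized z-score of 5 or more, or -5 or less, or inhibition of 15% or more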;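 note: plate controls were DMSO wells with enzyme for no effect and buffer wells lacking MMP-2 for full effect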); conditions: recombinant MMP-2, FRET substrate fluorescence, 60 min; at 16.6 µM
Prothrombin (Bos taurus) = Prothrombin (Bos taurus) (UniProt P00735); assay: bovine thrombin inhibition counter-screen, confirmation, counter-screen for CSN deneddylation inhibitor project, biochemical, fluorescence polarization, single concentration (AID 720656;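 active = inhibition at or above a set limit, with a fluorescence interference ratio between 0.5 and a set maximum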); conditions: bovine thrombin cleavage of Ub4-pepOG, at 16.6 µM, stronger effect = higher value
Chain of Prothrombin (Bos taurus) (P00735 whole entry, looked up): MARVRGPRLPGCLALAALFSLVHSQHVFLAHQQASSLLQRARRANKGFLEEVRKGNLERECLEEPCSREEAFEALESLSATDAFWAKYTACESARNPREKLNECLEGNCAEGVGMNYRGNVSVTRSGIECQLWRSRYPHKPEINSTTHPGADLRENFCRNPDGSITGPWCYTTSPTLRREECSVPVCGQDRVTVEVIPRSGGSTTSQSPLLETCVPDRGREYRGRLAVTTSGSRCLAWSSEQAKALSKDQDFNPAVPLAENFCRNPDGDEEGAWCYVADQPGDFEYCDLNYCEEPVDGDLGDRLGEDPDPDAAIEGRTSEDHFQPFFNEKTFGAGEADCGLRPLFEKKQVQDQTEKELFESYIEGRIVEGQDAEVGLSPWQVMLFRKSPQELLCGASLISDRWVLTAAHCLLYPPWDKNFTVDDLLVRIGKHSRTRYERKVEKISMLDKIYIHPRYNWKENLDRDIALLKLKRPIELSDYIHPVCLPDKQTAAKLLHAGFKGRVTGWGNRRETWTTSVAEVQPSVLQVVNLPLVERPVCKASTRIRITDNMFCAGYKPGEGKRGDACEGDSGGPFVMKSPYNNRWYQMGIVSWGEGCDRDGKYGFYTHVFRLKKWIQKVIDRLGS

Chain of COP9 signalosome complex subunit 5 (Homo sapiens) (Q92905 whole entry, looked up, one chain of several): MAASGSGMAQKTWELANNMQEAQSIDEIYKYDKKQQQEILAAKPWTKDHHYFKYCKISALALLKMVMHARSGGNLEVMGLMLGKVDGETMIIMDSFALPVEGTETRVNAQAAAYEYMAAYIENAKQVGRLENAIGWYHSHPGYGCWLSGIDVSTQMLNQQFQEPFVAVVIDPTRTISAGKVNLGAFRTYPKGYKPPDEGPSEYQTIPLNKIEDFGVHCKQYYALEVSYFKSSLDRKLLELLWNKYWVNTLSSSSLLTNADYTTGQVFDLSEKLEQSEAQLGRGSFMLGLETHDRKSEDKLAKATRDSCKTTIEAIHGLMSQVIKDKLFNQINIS
Chain of 72 kDa type IV collagenase (Homo sapiens) (P08253 whole entry, looked up): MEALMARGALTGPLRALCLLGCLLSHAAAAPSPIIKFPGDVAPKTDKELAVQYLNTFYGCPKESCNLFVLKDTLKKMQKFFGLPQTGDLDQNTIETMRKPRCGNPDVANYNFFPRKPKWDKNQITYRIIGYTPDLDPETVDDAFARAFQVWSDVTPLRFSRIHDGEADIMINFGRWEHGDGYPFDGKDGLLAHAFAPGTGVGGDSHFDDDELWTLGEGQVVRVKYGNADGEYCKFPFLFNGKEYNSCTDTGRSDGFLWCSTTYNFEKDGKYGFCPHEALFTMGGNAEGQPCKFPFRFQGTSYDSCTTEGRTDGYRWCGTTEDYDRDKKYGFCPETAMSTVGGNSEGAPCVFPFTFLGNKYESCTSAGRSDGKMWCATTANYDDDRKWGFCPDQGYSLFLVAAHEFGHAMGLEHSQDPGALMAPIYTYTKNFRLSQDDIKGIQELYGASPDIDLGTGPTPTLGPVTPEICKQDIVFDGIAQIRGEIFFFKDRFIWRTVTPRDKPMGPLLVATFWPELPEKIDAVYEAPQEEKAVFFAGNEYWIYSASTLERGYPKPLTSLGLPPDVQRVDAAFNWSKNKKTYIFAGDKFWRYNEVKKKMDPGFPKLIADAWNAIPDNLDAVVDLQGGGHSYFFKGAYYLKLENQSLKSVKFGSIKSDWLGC
Chain of Tumor necrosis factor receptor superfamily member 10B (Homo sapiens) (O14763 whole entry, looked up): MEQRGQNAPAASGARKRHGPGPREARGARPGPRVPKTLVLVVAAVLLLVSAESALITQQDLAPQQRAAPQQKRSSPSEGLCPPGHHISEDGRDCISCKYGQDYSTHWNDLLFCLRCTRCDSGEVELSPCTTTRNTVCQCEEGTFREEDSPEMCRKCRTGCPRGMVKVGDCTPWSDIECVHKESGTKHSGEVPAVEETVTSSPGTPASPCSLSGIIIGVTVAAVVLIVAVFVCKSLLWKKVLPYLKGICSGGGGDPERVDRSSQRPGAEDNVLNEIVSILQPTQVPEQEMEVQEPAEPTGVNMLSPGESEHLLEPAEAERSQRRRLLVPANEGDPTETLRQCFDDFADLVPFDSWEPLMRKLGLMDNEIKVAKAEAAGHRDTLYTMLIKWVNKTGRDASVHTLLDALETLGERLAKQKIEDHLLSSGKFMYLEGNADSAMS

| SMILES | activity [1] [%] | activity [2] [%] | activity, % sensitization [3] [%] | activity, % sensitization [4] [%] | activity, % sensitization [5] [%] | activity, % sensitization [6] | inhibition [7] | inhibition [8] | inhibition (Prothrombin (Bos taurus)) |
| --- | --- | --- | --- | --- | --- | --- | --- | --- | --- |
| O=C(Nc1ccc2c(c1)OCO2)c1ccc2c(c1)OCO2 | 56.3 | 53.1 | 46.4 | 44.3 | 50.5 | 33.4% |  |  |  |
| Cc1nc(Cl)c2oc3ccccc3c2n1 | 84 | 31.1 | -4.95 | -0.917 | -7.33 | -8.16% |  |  |  |
| CCOc1ccc(-c2cc(C(=O)N3CCC(C)CC3)c3ccccc3n2)cc1 | 53.4 | 47.2 | 23.7 | 31.6 | -3.22 | -9.62% |  |  |  |
| CCCCC1CCC(C(=O)N(CCC(C)C)c2c(N)n(CCCC)c(=O)[nH]c2=O)CC1 (stereo unspecified) | 90.3 | 39.2 | -14.2 | -10.1 | -5.24 | -5.58% |  |  |  |
| CC(C)(C)C1C/C(=C/c2ccco2)C(=O)/C(=C/c2ccco2)C1 (stereo unspecified) |  |  |  |  |  |  | 71.5% (active) | 1.32% (inactive) | 10.1% (inactive) |
| O=C(N/N=C/c1cccnc1)c1ccc2c(c1)OCO2 | 51.9 | 42.5 | 32.8 | 32.4 | 32.2 | 46.2% |  |  |  |
| O=C(O)C(c1ccccc1)N1C(=O)/C(=C\c2ccc(-c3cccc(Cl)c3)o2)SC1=S (stereo unspecified) |  |  |  |  |  |  | 14.6% (inactive) | -20.6% (inactive) | 51.9% (active) |
| Cc1nn(-c2ccccc2)c2nc(N)c(C#N)c(-c3ccc(F)cc3)c12 | 61.9 | 46.8 | -8.21 | 4.3 | 6.23 | 37.2% |  |  |  |
| COC(=O)c1ccc(/C=C(\C#N)c2ccccn2)cc1 | 51 | 40.8 | -7.25 | -19.4 | -8.36 | -11% |  |  |  |
| O=C1c2ccc3c4c(ccc(c24)C(=O)N1c1cccc(O)c1)C(=O)N(c1cccc(O)c1)C3=O | 63.2 | 53.8 | 52.1 | 35.7 | 29.8 | 21.3% |  |  |  |
| O=C(NC(=O)c1ccccc1)Nc1ccccc1 | 54.2 | 49.9 | 28.7 | 6.32 | 7.63 | -8.56% |  |  |  |
| Cc1ccc(N=C/C(C(=O)C(F)(F)F)=C(\O)c2cccs2)cc1 | 56.1 | 53.8 | 83.3 | 63.5 | -0.893 | 77.5% |  |  |  |
| CC(C)C(=O)Nc1ccc(NC(=O)c2ccccn2)cn1 | 53.6 | 53 | 34.7 | 36.7 | 8.97 | 37.8% |  |  |  |
| O=C(Nc1ccc2c(c1)OCCO2)NC1CCCCC1 | 49.5 | 35.8 | 31.2 | 41.7 | 32.9 | 21% |  |  |  |
| Cc1ccc(-c2nn(-c3ccccc3)cc2/C=C2\SC(=S)N(CCCCCC(=O)O)C2=O)o1 |  |  |  |  |  |  |  | -170% (active) | -24.4% (inactive) |
| CCSc1ccc(-c2ccc(C)cc2)nn1 | 59.6 | 51.1 | 47.8 | 52.9 | 5.62 | 35.8% |  |  |  |
| COc1cccc(C(=O)Nc2ccc(C3CC3(Cl)Cl)cc2)c1 (stereo unspecified) | 47 | 46.5 | 12.6 | 30.2 | 5.52 | 21.8% |  |  |  |
| Clc1nc(Cl)c2ncn(-c3ccccc3)c2n1 | 81 | 52.3 | -4.89 | -7.36 | 2.2 | -11.5% |  |  |  |
| COc1ccc(-c2cc(C(=O)OCC(=O)Nc3ccc4c(c3)OCO4)c3ccccc3n2)cc1 | 54.6 | 48.5 | 31.3 | 43.9 | 34.3 | 46.2% |  |  |  |
| CCN(CC)c1ccc(/C=N/NC(=O)c2ccco2)cc1 | 56.5 | 53.3 | 25 | 39.3 | 34 | 23.6% |  |  |  |
| O=C(ONC1=NCCCCC1)c1ccc(Cl)cc1 | 89.3 | 47.2 | 16.1 | 23.5 | 7.61 | 44.2% |  |  |  |
| COc1ccc(-c2noc(-c3ccc4c(c3)OCO4)n2)cc1 |  | 49.9 |  |  |  |  |  |  |  |

| SMILES | activity [1] [%] | activity [2] [%] | activity, % sensitization [3] [%] | activity, % sensitization [4] [%] | activity, % sensitization [5] [%] | activity, % sensitization [6] | inhibition [7] | inhibition [8] | inhibition (Prothrombin (Bos taurus)) |
| --- | --- | --- | --- | --- | --- | --- | --- | --- | --- |
| Cc1cc(NC(=O)C2CCCC2)nc2c1c(=O)oc1ccccc12 | 68.7 | 50.2 | 15 | -6.85 | 0.143 | 17.1% |  |  |  |
| CCN(CC)c1ccc(NC(=O)Nc2ccccc2)cc1 | 52 | 47 | 37.6 | 44.7 | 12 | 31.2% |  |  |  |
| CN(C)c1ccc(N/C=C/C(=O)c2ccco2)cc1 | 62.6 | 22.4 | 53.8 | 49.4 | 18.4 | 43.5% |  |  |  |
| CC(C)CCn1cnc2c([nH]c3cccc(Cl)c32)c1=O | 60.6 | 52.9 | -14.6 | -14 | -4.11 | 0.76% |  |  |  |
| C=CCC1=C/C(=C\c2c(N)n3nc(CC(=O)N4CCOCC4)sc3nc2=O)C=C(OC)C1=O |  |  |  |  |  |  | 16.7% (inactive) | -4.68% (inactive) | 72.6% (active) |
| CC1(Cc2ccc(OC(F)(F)F)cc2)C(=O)Nc2ccc(S(=O)(=O)NC3CCCCC3)cc21 (stereo unspecified) | 46.4 | 31 | -0.836 | -0.606 | 23.3 | 28.2% |  |  |  |
| COc1ccc2[nH]c3c(C)c4cc[n+](C)cc4c(C)c3c2c1 |  |  |  |  |  |  | -33.2% (inactive) | -35.8% (active) | 12.2% (inactive) |
| O=C(Nc1ccc(Br)cc1F)c1ccc2c(c1)OCCO2 | 56.6 | 43 | 35.1 | 39.5 | 7.23 | 34.6% |  |  |  |
| CCN(CC)S(=O)(=O)c1ccc(C(=O)OCC(=O)Nc2ccc(-c3nc4ccc(C)cc4s3)cc2)cc1 | 68.5 | 55 | 20.1 | -0.711 | 13.4 | -8.61% |  |  |  |
| C=Cc1ccc(Cn2c(C)c(C(=O)NCc3cccc(C(F)(F)F)c3)sc2=O)cc1 | 60.2 | 20.5 | -5.7 | -12.9 | 5.05 | 6.45% |  |  |  |
| CS(=O)(=O)c1ccc2c(c1)SC1=NC(=O)/C(=C/c3ccco3)C(=N)N12 |  |  |  |  |  |  | 50% (inactive) | 4.65% (inactive) | 41.6% (active) |
| CC1(C)N=C(N)N=C(N)N1c1ccc(Oc2ccc(Cl)cc2)c(Cl)c1 | 57.3 | 51 | 50.2 | 62.6 | 60.3 | 68.3% [at 6.25 µM] |  |  |  |
| O/C(=C\c1ccc2ccccc2n1)c1ccc(O)cc1O | 62.3 | 42.8 | 31.9 | 48.7 | 1.18 | 20.3% |  |  |  |
| CC1(C)N=C(N)N=C(N)N1c1ccc(CCCCc2ccccc2)cc1 | 53.6 | 54.3 | 58.2 | 52.2 | 1.29 | 66.9% |  |  |  |
| Cc1ccc(C(=O)O)cc1-c1ccc(/C=C2\SC(=O)N(CC(=O)Nc3ccc4c(c3)OCO4)C2=O)o1 |  |  |  |  |  |  | 155% (active) | -3.01% (inactive) | 7.47% (inactive) |
| CCCCc1nc(NCCN)c(C#N)c2c1CSC(C)(C)C2 | 72.5 | 53.7 | -8.34 | -1.9 | 3.06 | -6.28% |  |  |  |
| COc1cc(/C=C2/C(=O)NN(c3cccc(Cl)c3)C2=O)cc(Br)c1O |  |  |  |  |  |  | 27.3% (inactive) | -17.1% (inactive) | 36.3% (active) |
| COc1cccc(NC(=O)Nc2nccc(C)n2)c1 | 64.5 | 53 | 46.7 | 47.6 | 25.8 | 11.9% |  |  |  |
| COC(=O)c1ccc(/C=C/c2nc3ccccc3c(=O)[nH]2)cc1 | 60.9 | 52.2 | -15.3 | -22.1 | 2.64 | -17.7% |  |  |  |
| O=C(CSc1nc2ccccc2c(=O)[nH]1)Nc1nc(-c2ccc(Br)cc2)cs1 |  |  |  |  |  |  | 105% (active) | 16.9% (active) | -37.2% (inactive) |
| Cc1ccc(NC(=O)c2cc3ccccc3o2)nc1 | 58.9 | 49.5 | 32.6 | 41.2 | 43 | 41.7% |  |  |  |
| Cc1cccc(CC(=O)Nc2cc(C)c3c(=O)oc4ccccc4c3n2)c1 | 67.3 | 45.5 | -12.3 | -4.35 | -6.37 | 0.373% |  |  |  |
